A short description of the assay: modulators of CD8 T cell-vesicle binding, confirmation, cherry-picked primary hits, two concentrations (AID 2810).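 For all read-outs here: lower values mean blocking of vesicle binding.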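 For percent response (vesicle binding): ratio of mean FL2 vesicle stain of CD8+ cells to that row's control.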 The settings on record: 2C CD8+ T cell-vesicle binding, flow cytometry; for double positive events: CD8+/vesicle+ events.
Where [1] appears, read: at 15.4 µM, stronger effect = lower value.

The structures appear in SMILES notation. The campaign covered roughly 1,200 compounds. About 65 (5%) were called active.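 Rule for the calls: active = at either tested dose, response and 90th-percentile vesicle-stain brightness of CD8 cells under set limits and under 9% cells vesicle-bound; inactive = the rest.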 Many of the other results were omitted from the sample, so actives are more common in it than they were.

For `CCOC(=O)C1(Cc2cccc(OC)c2)CCN(C/C=C/c2ccccc2)CC1`, the double positive events worked out at 25.8% (at 7.7 µM) and 11% under setting [1]. Moreover, the percent response (vesicle binding) is 119% (inactive) under setting [1] and 269% (response, at 7.7 µM).

Consider `CCc1noc(C)c1C(=O)OC(C)C(=O)Nc1ccc2c(c1)OCO2` (stereo not drawn), for which the double positive events (at 7.7 µM) turned out to be 32.8% and the double positive events under setting [1] turned out to be 2.5%. The percent response (vesicle binding) was 22% (active) under setting [1] and 329% (response, at 7.7 µM).

As for `CCn1c(SCC(=O)NCC2CCCO2)nnc1-c1c[nH]c2ccccc12` (stereo not drawn), the double positive events by setting is: (at 7.7 µM) 14.2%; under setting [1], 13.6%. For the same compound, the percent response (vesicle binding) runs as follows: under setting [1], 286% (inactive); (response, at 7.7 µM) 430%.

Turning to `CC(C)(CNC(=O)c1cc2c(s1)CCCC2)N1CCOCC1`, the double positive events is, setting by setting: (at 7.7 µM) 8%; under setting [1], 20.9%. Further, the percent response (vesicle binding) is, setting by setting: under setting [1], 213% (inactive); (response, at 7.7 µM) 164%.

`COc1ccc(S(=O)(=O)N(C)C[C@H]2Oc3ccc(NC(=O)C4CC4)cc3C(=O)N([C@H](C)CO)C[C@@H]2C)cc1` registered a double positive events (at 7.7 µM) of 5.6% and a double positive events under setting [1] of 16.6%. Moreover, the percent response (vesicle binding) reads like this: under setting [1], 189% (inactive); (response, at 7.7 µM) 102%.

For the compound `O=C(NC(=S)Nc1nc(-c2ccccc2)cs1)c1cccs1`, the double positive events came to 16.9% (at 7.7 µM) and 1.5% under setting [1]. The percent response (vesicle binding) reads like this: under setting [1], 48.9% (active); (response, at 7.7 µM) 238%.

Consider `CCc1c(O)cc2n(c1=O)-c1ccccc1C2(C)C`, for which the double positive events was found to be 9.3% (at 7.7 µM) and 17.9% under setting [1]. Also, the percent response (vesicle binding) is, setting by setting: under setting [1], 444% (inactive); (response, at 7.7 µM) 485%.

Consider `O=C(COc1ccccc1)NNC(=O)c1ccc(Cl)cc1`, for which the double positive events was found to be 27.8% (at 7.7 µM) and 8% under setting [1]. In addition, the percent response (vesicle binding) is 220% (inactive) under setting [1] and 616% (response, at 7.7 µM).

For the compound `CC(NS(=O)(=O)c1ccc(Cl)c(Cl)c1)C(=O)OCC(=O)N1CCCCCC1` (stereo not drawn), the double positive events is 27.5% (at 7.7 µM) and 12.9% under setting [1]. For the same compound, the percent response (vesicle binding) is 182% (inactive) under setting [1] and 284% (response, at 7.7 µM).

On to `CCOC(=O)c1ccc(S(=O)(=O)N2CCN(C3CCCC3)CC2)cc1`, for which the double positive events is 11.3% (at 7.7 µM) and 23.3% under setting [1]. Moreover, the percent response (vesicle binding) under setting [1] is 294% (inactive) and the percent response (vesicle binding) (response, at 7.7 µM) came out at 107%.

`Cc1nc2sc(C(c3ccccc3)N3CCN(c4ccccc4F)CC3)c(O)n2n1` (stereo not drawn) showed a double positive events (at 7.7 µM) of 38.2% and a double positive events under setting [1] of 4.2%. Besides, the percent response (vesicle binding) is, setting by setting: under setting [1], 142% (inactive); (response, at 7.7 µM) 239%.

In the case of `COc1ccc(CNC(=O)c2cccnc2SC)cc1OC`, the double positive events by setting is: (at 7.7 µM) 9.3%; under setting [1], 2%. Besides, the percent response (vesicle binding) is 29.8% (active) under setting [1] and 180% (response, at 7.7 µM).

For `COc1ccc(S(=O)(=O)N2CCCC2C(=O)Nc2ccc(C(C)=O)cc2)cc1` (stereo not drawn), the double positive events was 6.8% (at 7.7 µM) and 18.3% under setting [1]. Besides, the percent response (vesicle binding) under setting [1] is 384% (inactive) and the percent response (vesicle binding) (response, at 7.7 µM) worked out at 406%.

Turning to `CCOC(=O)C1CCCN(S(=O)(=O)c2ccc(F)c(C(=O)Nc3ccc(F)c(F)c3)c2)C1` (stereo not drawn), the double positive events is, setting by setting: (at 7.7 µM) 13.5%; under setting [1], 23.8%. For the same compound, the percent response (vesicle binding) under setting [1] is 153% (inactive) and the percent response (vesicle binding) (response, at 7.7 µM) amounted to 105%.

For `O=C(CC1=NCCNC(c2ccccc2)C1)c1ccccc1O` (stereo not drawn), the double positive events came out at 6.2% (at 7.7 µM) and 1.7% under setting [1]. The percent response (vesicle binding) was 65.1% (inactive) under setting [1] and 316% (response, at 7.7 µM).

`Cc1ccc(C(=O)NC(C)CCc2ccccc2)cc1[N+](=O)[O-]` (stereo not drawn): the double positive events (at 7.7 µM) was found to be 27% and the double positive events under setting [1] is 32.4%. In addition, the percent response (vesicle binding) is, setting by setting: under setting [1], 199% (inactive); (response, at 7.7 µM) 481%.

Regarding `COc1ccc(Cl)cc1NS(=O)(=O)c1cccc(C(=O)NCC(C)(C)N2CCOCC2)c1`, the double positive events runs as follows: (at 7.7 µM) 20.7%; under setting [1], 18.3%. The percent response (vesicle binding) runs as follows: under setting [1], 317% (inactive); (response, at 7.7 µM) 710%.

With `COc1ccc(CN2C(=O)C(C)Nc3ncnc(N4CCN(c5ccccn5)CC4)c32)cc1` (stereo not drawn), the double positive events runs as follows: (at 7.7 µM) 8.2%; under setting [1], 4.1%. Besides, the percent response (vesicle binding) reads like this: under setting [1], 33.1% (active); (response, at 7.7 µM) 235%.

For `COc1ccc(C(=O)N2CCN(c3ccc(NC(=O)Cc4ccccc4)cc3)CC2)cc1`, the double positive events by setting is: (at 7.7 µM) 25.4%; under setting [1], 23.5%. Further, the percent response (vesicle binding) is, setting by setting: under setting [1], 291% (inactive); (response, at 7.7 µM) 635%.

In the case of `O=C(O)C1CCC(Cn2c(SCc3cc(=O)n4cc(Cl)ccc4n3)nc3ccsc3c2=O)CC1` (stereo not drawn), the double positive events by setting is: (at 7.7 µM) 29.3%; under setting [1], 9%. The percent response (vesicle binding) reads like this: under setting [1], 76.3% (inactive); (response, at 7.7 µM) 339%.

On to `CN(CC(=O)Nc1cccc(F)c1)C(=O)c1ccc(S(=O)(=O)N2CCCC2)cc1`, for which the double positive events (at 7.7 µM) came to 28.6% and the double positive events under setting [1] was 10.5%. Also, the percent response (vesicle binding) under setting [1] is 176% (inactive) and the percent response (vesicle binding) (response, at 7.7 µM) is 275%.

On to `CCCN1CCN(CCCNC(=O)c2cc3c(s2)-c2ccccc2OC3)CC1`, for which the double positive events is 22.7% (at 7.7 µM) and 9.3% under setting [1]. The percent response (vesicle binding) under setting [1] was 171% (inactive) and the percent response (vesicle binding) (response, at 7.7 µM) stood at 229%.

As for `CCCN(Cc1ccc(N(C)C)cc1)CC1CC1`, the double positive events reads like this: (at 7.7 µM) 16.6%; under setting [1], 22.1%. In addition, the percent response (vesicle binding) was 413% (inactive) under setting [1] and 436% (response, at 7.7 µM).

Take `CC(OC(=O)c1ccc2c(c1)C(=O)N(Cc1ccncc1)C2=O)C(=O)Nc1cccc(Cl)c1Cl` (stereo not drawn): the double positive events is 16.7% (at 7.7 µM) and 30.5% under setting [1]. Further, the percent response (vesicle binding) was 343% (inactive) under setting [1] and 266% (response, at 7.7 µM).

On to `Cc1sc2ncnc(NCC(C)(C)N3CCOCC3)c2c1C`, for which the double positive events runs as follows: (at 7.7 µM) 6.4%; under setting [1], 1.9%. Also, the percent response (vesicle binding) by setting is: under setting [1], 49.2% (active); (response, at 7.7 µM) 251%.

As for `O=C(Cc1cccc(NC(=O)C2CCCN(C(=O)C3CC3)C2)c1)Nc1cccc(C(=O)N2CCCC2)c1` (stereo not drawn), the double positive events was determined as 25% (at 7.7 µM) and 13.2% under setting [1]. Further, the percent response (vesicle binding) was 338% (inactive) under setting [1] and 438% (response, at 7.7 µM).

`CCOC(=O)CSc1nc(C)nc2c1sc1nc(C)c(C(C)=O)c(-c3ccc(OC)cc3)c12`: the double positive events reads like this: (at 7.7 µM) 22.7%; under setting [1], 7.5%. Further, the percent response (vesicle binding) is 128% (inactive) under setting [1] and 327% (response, at 7.7 µM).

`Cc1ccc(O)c(CCc2ccccc2)n1` yielded a double positive events (at 7.7 µM) of 15.8% and a double positive events under setting [1] of 2.8%. Moreover, the percent response (vesicle binding) under setting [1] was 113% (inactive) and the percent response (vesicle binding) (response, at 7.7 µM) worked out at 128%.

In the case of `COc1ccc(NCc2nc3ccccc3n2CCOc2ccccc2)cc1`, the double positive events is, setting by setting: (at 7.7 µM) 35.8%; under setting [1], 10.6%. The percent response (vesicle binding) by setting is: under setting [1], 221% (inactive); (response, at 7.7 µM) 261%.

`CC1c2ccsc2CCN1C(=O)NC(=O)c1ccc(Cl)cc1` (stereo not drawn) displayed a double positive events (at 7.7 µM) of 20.6% and a double positive events under setting [1] of 18.4%. The percent response (vesicle binding) was 185% (inactive) under setting [1] and 486% (response, at 7.7 µM).

With `Cc1nnc(NC(=O)c2ccc(S(=O)(=O)N(C)c3ccccc3)cc2)s1`, the double positive events by setting is: (at 7.7 µM) 9.6%; under setting [1], 37.9%. Besides, the percent response (vesicle binding) under setting [1] is 156% (inactive) and the percent response (vesicle binding) (response, at 7.7 µM) was found to be 134%.

Turning to `COc1ccc([C@H]2CC(=O)C=C(c3ccc4c5c(cccc35)CC4)C2)cc1`, the double positive events runs as follows: (at 7.7 µM) 6.5%; under setting [1], 29.8%. For the same compound, the percent response (vesicle binding) runs as follows: under setting [1], 626% (inactive); (response, at 7.7 µM) 271%.

The values above are taken from PubChem BioAssay AID2810 (NMMLSC, 2010).
